Bioassay records (PubChem BioAssay)
IL-2 act: qHTS of IL-2 Activators; 360,000 compounds, 0.065% hits; IL-2 activation reporter assay, cell-based qHTS; stimulated with anti-CD3/CD4/CD28 beads; in transgenic mouse T cells; activation, % (series mostly up to about 46 µM); in the data active means activation above about 50%; inconclusive means mostly about 30% to 49%; further: 0% is about no effect
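Quantitative HTS in unstimulated transgenic mouse T cells, with memory T cells as non-tolerant control and PMA/ionomycin as tolerance-bypass control. Compound pretreatment lasted 60 minutes before 18 h bead stimulation; EGFP/DsRed fluorescence read.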
Mito fusion act: qHTS Assay for Small Molecule Inhibitors of Mitochondrial Division or Activators of Mitochondrial Fusion; S. cerevisiae fusion-defective mutant growth rescue, CellTiterGlo 48 h; 320,000 compounds, 0.23% hits; AID 485298, 2010; Potency, µM (titrated, usually from 46.1 µM), without a hit: at the top dose growth rescue (activation), actives largely listed as activators; further: potency means the concentration at half of the fitted maximal effect; % of control where 0% means no effect; nearly all actives have a fitted effect of over 45% in size
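Temperature-sensitive fusion-defective S. cerevisiae (e.g. fzo1-1, mgm1-5) were grown with compound in YPEG medium (3% ethanol, 3% glycerol) for 48 hours at 37C. Growth rescue was measured as viability by CellTiterGlo luminescence after 10 minutes at ambient.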
PTHR1 agonist: qHTS for PTHR1 Agonists: Primary Screen. Parathyroid hormone/parathyroid hormone-related peptide receptor (Homo sapiens), Q03431. Potency, µM (doses to about 115 µM), inactives show at the top dose activation, hits mostly activators. 410,000 compounds, 0.075% hits. HEK293 GP2 PTHR1 cells, GloSensor cAMP luminescence, 1 h; further: potency means the concentration at half of the fitted maximal effect; nearly all actives have a fitted effect of over 55% in size
Target sequence (Q03431 whole entry, looked up): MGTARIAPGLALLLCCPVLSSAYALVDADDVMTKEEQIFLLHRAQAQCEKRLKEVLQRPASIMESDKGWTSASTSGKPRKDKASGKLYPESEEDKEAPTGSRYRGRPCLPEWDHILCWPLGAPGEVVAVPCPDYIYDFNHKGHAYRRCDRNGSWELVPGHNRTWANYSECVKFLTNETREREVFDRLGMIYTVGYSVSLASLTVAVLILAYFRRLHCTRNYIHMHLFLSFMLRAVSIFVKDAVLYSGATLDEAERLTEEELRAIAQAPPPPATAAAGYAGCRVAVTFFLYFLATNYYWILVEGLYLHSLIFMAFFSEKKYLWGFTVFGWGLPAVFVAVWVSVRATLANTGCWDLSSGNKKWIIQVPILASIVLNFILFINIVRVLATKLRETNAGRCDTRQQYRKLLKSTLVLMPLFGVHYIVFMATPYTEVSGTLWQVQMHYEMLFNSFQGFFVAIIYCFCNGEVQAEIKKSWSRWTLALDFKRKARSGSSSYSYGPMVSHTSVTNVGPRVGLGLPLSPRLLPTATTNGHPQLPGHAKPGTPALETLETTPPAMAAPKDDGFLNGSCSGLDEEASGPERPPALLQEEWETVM
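HEK-293-derived GP2 cells expressing PTHR1 and a GloSensor cAMP reporter, 3,000/well, plated overnight, given luciferin plus IBMX (each 0.5 mM as added) for 1 h at 37 °C, then compound for 1 h at 37 °C. Luminescence was read after 15 min at room temperature.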
BRCA1 expr up: qHTS Assay to Identify Small Molecule Activators of BRCA1 Expression | MCF7-BRCA1-FFLuc reporter, luminescence, 48 h; response scale: scaled: vehicle 0%, 10 µM genistein 100% | Potency, µM (series often up to 46.1 µM), inactives show at the highest dose activation, most hits filed as activators | 380,000 compounds, 1.1% hits; further: potency means the concentration at half of the fitted maximal effect; nearly all actives have a fitted effect of over 80% in size
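Reporter cells (MCF7, BRCA1 promoter-firefly luciferase) received library compounds across a concentration series for 48 h. End-point luminescence was measured and concentration-effect curves derived after normalization.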
TCR act: Activators of T cell receptors: qHTS campaign | primary human leukocytes, anti-CD3, IL-2 HTRF, 48 h | Potency, µM (series often up to 9.22 µM), without a hit: at the highest dose activation of IL-2 secretion, hits mostly activators | 330,000 tested, under 10 active | AID 504894, 2011; further: % of control where 0% means no effect
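IL-2 produced over 48 hr by a-CD3 bead-stimulated primary human leukocytes exposed to compounds was detected with a homogeneous time-resolved FRET immunoassay, 665nm acceptor signal after 320nm excitation.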
BCR signal inh: qHTS Assay to Find Inhibitors of Chronic Active B-Cell Receptor Signaling. ABC-DLBCL IkBa-CBG/CBR reporter, luminescence ratio, 4 h. Potency, µM (highest dose often 46.1 µM), for inactives: at the top dose activity change, negative = inhibition, usual class: inhibitors. 340,000 compounds, 0.05% hits. AID 493014, 2011; active means well fitted inhibition curve with a large enough effect in the signal ratio, with a control signal flat, not every such curve was filed as active; inconclusive means small, poorly fitted or top-dose-only effect, or effect the other way, or a change in a side signal; the % refers to the signal ratio;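 further: potency means the concentration at half of the fitted maximal effect; plate controls were basal doxycycline-induced cells for no effect and cells given 10 µM MG132 for full effect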
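Doxycycline induced both beetle luciferases in TMD8 lymphoma cells; IKK-driven degradation limits the IkappaBalpha-fused green signal, while red luminescence normalises for cell number and nonspecific effects. Compounds tested up to 46 uM, 4 hrs.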
Active calls of the source: *; i = inactive; ? = inconclusive; . = not tested or not shown; [ ] = remark or other dose. Rows were chosen to be rich in hits. Some 1.3% of all compounds tested hit in one or more screens of this group. Unless noted, the call rests on the fitted dose curve; in most records, active means well fitted curve in the direction sought with a large enough effect; inconclusive means small, poorly fitted or top-dose-only effect, or another doubt; inactive means no such curve, though single readings can be large; an effect the other way counts as inactive or inconclusive.

SMILES	IL-2 act	Mito fusion act	PTHR1 agonist	BRCA1 expr up	TCR act	BCR signal inh
C[C@@H]1CN([C@@H](C)CO)C(=O)CCCn2nncc2CO[C@@H]1CN(C)C(=O)Nc1ccc2c(c1)OCO2	0	.	-20%	1%	.	.
CC(=O)c1oc2ccccc2c1N	1	-3%	i	-7%	-3%	0%
N#C/C(=N\Nc1ccc(Br)cc1)C(=N)N1CCOCC1	-3	0%	-25%	10µM*	-9%	?
O=C(CSc1nnc(C2CCCCC2)o1)Nc1ccccc1Cl	0	1%	-37%	10µM*	-4%	?
COc1ccccc1NCC(=O)N/N=C(\C)c1cccs1	-1	-12%	-8%	0%	5%	?
COc1ccccc1OCC(=O)Nc1cccc(-c2nnc(-c3ccco3)o2)c1	0	?	-14%	5µM*	-2%	5%
Cc1oc2ccc(O)cc2c1C(=O)c1ccc(F)cc1	1	.	i	11µM*	-2%	.
COc1ccc(C)cc1NC(=O)Nc1ccc(C(=O)N2CCCC2)cc1	-3	1%	-37%	7.9µM*	-3%	-13%
CCCOC(=O)c1ccc(NC(=O)c2cnccn2)cc1	0	-1%	-11%[57.5 µM]	10µM*	-1%	?
CC(=O)Nc1cncc(-c2cccc(S(C)(=O)=O)c2)n1	0	.	-18%	6%	.	.
CCCCNC(=O)Cn1c(SCc2cccc(C)c2)nc2ccncc21	.	.	.	55%	.	.
CN(C)c1ccc(/C=C2\C(=O)Nc3ccccc32)cc1	.	13µM*	.	?	.	.
CCCCOC(=O)c1ccc(NC(=O)c2ccc3c(c2)CCN3S(C)(=O)=O)cc1	.	.	-89%	.	.	.
COc1ccc(-c2nnc(-c3ccc(C)cc3)o2)cc1	-1	10%	-7%	2.8µM*	1%	?
N#CCC(=O)N/N=C/c1cccc(Oc2ccccc2)c1	2	-2%	-6%	-11%	4%	-3%
COc1ccc2c(c1OC)C(=O)N1N=C(c3ccc(Br)cc3)CC21 (stereo not drawn)	2	16µM*	-7%	-6%	9%[46.1 µM]	1%
COc1ccc(C2=NN(c3ccc(C=O)cc3)C(c3ccccc3)C2)cc1 (stereo not drawn)	0	?	i	-58%	5%	?
Cc1cc(C)cc(C(=O)Nc2nc3ccccc3[nH]2)c1	-1	-3%	0%	7.9µM*	-1%	?
O=C(O)c1ccc(Cn2nnc3sc4c(c3c2=O)CCCC4)cc1	-1	0%	i	7.9µM*	3%	?
Cc1cc(C)c2c(c1)C1C=CCC1C(C(=O)O)N2 (stereo not drawn)	.	.	.	10%	.	.
Cc1ccc(Nc2nc(N)nc(CSC(=S)N3CCOCC3)n2)cc1	-3	-6%	-16%[57.5 µM]	5µM*	1%	-27%
Cc1nc2ncccn2c1-c1csc(Nc2ccccc2)n1	1	7%	-22%	-79%	5%[46.1 µM]	?
Cc1ccc(Nc2nc(N)nc(COC(=O)C3=COCCO3)n2)cc1	-1	2%	?	4µM*	2%	-1%
CCCCNC(=O)C(NC(=O)c1ccc(=O)[nH]c1)C(=O)c1ccccc1 (stereo not drawn)	0	.	-25%	0%	.	.
COc1ccc(Cc2nc3ccc(C(=O)N(C)Cc4nccn4C)cc3o2)cc1	-1	.	i	6%	.	.
SMILES	IL-2 act	Mito fusion act	PTHR1 agonist	BRCA1 expr up	TCR act	BCR signal inh
COc1cc(Cl)ccc1OCc1cc(C(=O)N2C[C@H]3CC[C@H]2C3)no1	-3	-1%	-30%	11µM*	-6%	0%
c1ccc(Cc2nnc(-c3ccccc3)o2)cc1	-3	12%	-33%	-71%	-3%	?
COc1ccc(/C(N)=N/OC(=O)c2cccs2)cc1OC	-3	-3%	-9%	8.9µM*	0%	-19%
COC(=O)/C(=C\C(=O)c1ccccc1)Nc1cccc(C(F)(F)F)c1	-2	-2%	-48%	10µM*	-25%	1%
O=C(Nc1ccc(Br)cc1)c1cnc[nH]1	-3	8%	-2%	13µM*	-2%	?
S=C1c2ccccc2CN1c1ccccc1	-2	0%	i	86%	1%[46.1 µM]	4%
Nc1cc(=O)[nH]c(SCC(=O)Nc2cc(S(=O)(=O)N3CCCCC3)ccc2Cl)n1	-1	2%	-35%	3%	-5%	-1%
C=CCn1c(SCC(C)=O)nc2scc(-c3ccc(C)o3)c2c1=O	0	-9%	-11%	13µM*	.	11%
COc1ccccc1NNC(=O)c1cc(C(C)(C)C)nn1Cc1ccccc1	0	9%	-13%	10µM*	-10%	?
Cc1ccc(NC(=O)CC(=O)c2ccccc2)cc1C	0	-8%	-14%	6.3µM*	6%	?
Cc1ccc2oc(C(Cl)(Cl)Cl)cc(=O)c2c1	1	-3%	-1%[57.5 µM]	-79%	-4%	22µM*
O=C1COc2ccc(-c3csc(-c4ccc(F)cc4)n3)cc2N1	.	.	.	11%	.	.
Cc1noc(C)c1C(=O)OCC(=O)Nc1ccc(C(N)=O)cc1	-2	0%	i	-4%	4%	10%
O=C1C(Cc2ccccc2)Nc2ncnc(N3CCN(c4ccccc4)CC3)c2N1Cc1ccccc1 (stereo not drawn)	1	14%	17%	-8%	-1%	0%
COc1ccc(-c2noc(Cc3cccs3)n2)cc1	1	1%	-15%[57.5 µM]	13µM*	1%	-13%
COc1cc2nc(NC3CCN(C)CC3)nc(NC3CCN(C)CC3)c2cc1OC	.	.	.	0%	.	.
O=C(Nc1cccnc1Cl)c1cnn2c1NC(=C1CC1)C=C2C(F)F	.	.	.	4%	.	.
Cc1sc2ncnc(N=Nc3c(O)[nH]c4ccccc34)c2c1C	13	0%	-11%	-21%	3%[46.1 µM]	?
CCOC(=O)c1ccc2[nH]c(C)c(C)c2c1	0	.	-1%[57.5 µM]	13µM*	-24%	.
Cc1cccc(-n2c(C)cc(/C=N\NC(=O)c3ccco3)c2C)c1	-2	3%	-16%	8.9µM*	-4%	?
O=C(NC1CCCCCCC1)c1c(O)c2ccccc2[nH]c1=O	-1	10%	-10%[57.5 µM]	10µM*	-2%	?
